This passage reports growth inhibition results from PubChem BioAssay (NCI).

“And” between values parts separate entries of the source, which are not always exact repeats. Identical values can stand only once. About 79,000 compounds went through this panel and 15% of them were active in at least one assay; those are over-represented in the sample as a whole. Values without a mark were called inactive. Cut-off read from the data, not from the text of the source: active = growth inhibition above about 70%; inactive = the rest.

The nature of this assay: NCI Yeast Anticancer Drug Screen. Data for the bub3 strain (AID 167). The conditions noted are these: S. cerevisiae bub3 mutant strain, at 50.0 µM, hits give high values. In short, it runs like this: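 In this screen, a yeast mutant lacking normal mitotic checkpoint function is challenged with compound. Relative growth versus vehicle gives the inhibition value.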
Regarding `CC12CCC3C(CCC4(C)CC(OC(=O)Cc5ccc(N(CCCl)CCCl)cc5)CCC34C)C1CCC2=O` (stereo not given), the growth inhibition was -4.8%. For the molecule `CC(=O)OC1CCC2(C)C3CCC4(C)C(Oc5ccccc5)CCC4C3CC(Br)C2(O)C1` (stereo not given), the growth inhibition was -31.6%. Consider `O=C(O)c1ccccc1O.[Cu]`, for which the growth inhibition is -19.1%. For the molecule `[C-]#[O+].[C-]#[O+].[C-]#[O+].[C-]#[O+].[C-]#[O+].[C-]#[O+].[C-]#[O+].[C-]#[O+].[C-]#[O+].[C-]#[O+].[Mn].[Mn]`, the growth inhibition was 4.45%. As for `CCN(CC)C(=O)N1CN(c2ccccc2)C2(CCN(CCCC3(c4ccc(F)cc4)OCCO3)CC2)C1=O`, the growth inhibition was 23.8%. For `O=[P+](O)c1ccccc1`, the growth inhibition is -4.65% and -2%. For the molecule `CCCC1CC=CCC12C(=O)NC(=O)NC2=O` (stereo not given), the growth inhibition is 0.5%.

On to `OC1=C2CCCCCC2=[N+]2CCCCC2C1` (stereo not given), for which the growth inhibition is 32.2%. The figure for `O=C1NCCCCC1Cl` (stereo not given) is 8.8%. For `O=NN1CCOCC1`, the growth inhibition is -1.6%. On to `[Se]c1nc(N2CCOCC2)ncc1-c1ccccc1`, for which the growth inhibition was -3.3%.

As for `COc1ccc(/C=C/c2cc(OC)c3c(c2)OCO3)cc1O`, the growth inhibition was 1.7%. Regarding `ClCCN(CCCl)c1ccc(CCN2CCOCC2)cc1`, the growth inhibition was -0.1%. For the molecule `COC(=O)C[CH2][Sn]([CH2]CC(=O)OC)([c]1ccccc1)[c]1ccccc1`, the growth inhibition was 14.4%. Turning to `[C-]#[O+].[C-]#[O+].[C-]#[O+].[C-]#[O+].[W].c1ccc([PH+](CC[PH+](c2ccccc2)c2ccccc2)c2ccccc2)cc1`, the growth inhibition is -7.5%.
